Test results: PubChem BioAssay (NCATS)
A number with no mark means an inactive call. Inconclusive results are not listed. A call without a number means that no potency is given here. The source made the active and inactive calls. The call rests on the fitted dose curve; in most records, active means well fitted curve in the direction sought with a large enough effect; inconclusive means small, poorly fitted or top-dose-only effect, or another doubt; inactive means no such curve, though single readings can be large; an effect the other way counts as inactive or inconclusive.

Legend:
[1] = molecular target: Phospholipid hydroperoxide glutathione peroxidase GPX4 (Homo sapiens) (UniProt P36969); assay: Primary qHTS Assay for Inhibitors of Recombinant Selenoprotein Glutathione Peroxidase 4 (GPX4) (AID 1845192); further: nearly all actives have a fitted effect of over 65% in size; on activity change, negative = inhibition: series mostly up to about 50 µM
Phospholipid hydroperoxide glutathione peroxidase GPX4 (Homo sapiens), sequence (P36969 whole entry, looked up): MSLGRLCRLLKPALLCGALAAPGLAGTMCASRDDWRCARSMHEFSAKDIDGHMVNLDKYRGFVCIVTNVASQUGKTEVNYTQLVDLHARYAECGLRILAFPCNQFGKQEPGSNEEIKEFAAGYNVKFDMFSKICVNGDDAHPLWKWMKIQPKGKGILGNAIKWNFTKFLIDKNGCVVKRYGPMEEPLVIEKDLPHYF
Procedure, shortened: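 NADPH consumption followed by fluorescence at 340/450 nm, t=0 and after 15 min at room temperature. Reaction started with cumene hydroperoxide (0.5 mM final) after 30 min compound–GPX4 preincubation; final 200 nM GPX4, 100 nM GR, 1 mM GSH, 0.5 mM NADPH.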

[2] = molecular target: Luciferin 4-monooxygenase (Photinus pyralis) (UniProt P08659); assay: Primary firefly luciferase (FLuc) qHTS assay for identification of artifact compounds. (AID 1845220); further: nearly all actives have a fitted effect of over 60% in size; on activity change, negative = inhibition: series mostly up to about 54 µM
Procedure, shortened: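 FLuc 10 nM; luciferin 10 uM; ATP 10 uM; Tris-acetate pH 7.6, Mg-acetate 10 mM; 15 min RT preincubation; 5 min reaction; luminescence.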

[3] = Primary fluorescence-based thiol-reactive (MSTI) qHTS assay for identification of artifact compounds. (AID 1845221); further: nearly all actives have a fitted effect of over 65% in size; further: potency means the concentration at half of the fitted maximal effect;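 on activity change, negative = thiol reactive: series mostly up to about 54 µM; thiol-reactive compounds lower the probe fluorescence signal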
Procedure, shortened: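 Reactivity toward the thiol probe MSTI (4 uM) is scored by fluorescence at Ex/Em 525/598 nm after 1 h at room temperature. Acetyl-MSTI and MSTI define the activity scale.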

[4] = Primary redox qHTS assay for identification of artifact compounds. (AID 1845223)
Procedure, shortened: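 Redox-cycling detection via DTT (250 uM final) oxidation coupled to Amplex Red (25 uM)/HRP (250 mU/mL) in HBSS. 15 min preincubation plus 30 min after DTT, room temperature. Ex/Em 525/598 nm; 4-parameter Hill fit against DMSO and 10 uM DA3003.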

[5] = system: Nanoluciferase (engineered Oplophorus gracilirostris luciferase); assay: Primary Nanoluciferase (NLuc) qHTS assay for identification of artifact compounds. (AID 1845222);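 further: NLuc secreted into diluted conditioned medium of S16 cells; series mostly up to about 54 µM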
Procedure, shortened: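 NLuc from S16 cell medium (1:55) plus test compounds, 15 min, room temperature. Luminescence after Nano-Glo (1:100) addition, 5 min.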

## C=CC(C)(O)CC/C=C(\C)C(=O)OC1CC2(C(=O)O)CCC3(C)C(=CCC4C5(C)CCC(OC6OC(COC7OCC(O)C(O)C7O)C(O)C(OC7OCC(O)C(O)C7O)C6OC6OC(CO)C(O)C(O)C6OC6OCC(O)C(O)C6O)C(C)(C)C5CCC43C)C2CC1(C)C (stereo not drawn)
[1]
  activity change, negative = inhibition: -6.88% [at 9.73 µM]
[2]
  outcome: inactive [at 11.6 µM]
[3]
  activity change, negative = thiol reactive: 122% [at 11.5 µM]
[4]
  redox activity (% of DA3003): 11.8% [at 11.5 µM]

## C[C@@H]1CC[C@H]2C(C)(C)[C@H](O)[C@H](O)C[C@]2(C)[C@@]12Cc1c(O)cc3c(c1O2)CNC3=O
[1]
  Potency: inactive
[2]
  Potency: inactive
[3]
  Potency: inactive
[4]
  Potency: inactive

## O=C(O[C@@H]1O[C@H](CO)[C@@H](O)[C@H](O)[C@H]1O)c1c(O)cc(O)cc1/C=C/c1ccccc1
[1]
  Potency: inactive
[2]
  Potency: inactive
[3]
  Potency: 7.33 µM (active)
[4]
  Potency: inactive

## COc1cc(C2c3cc(O)c(OC)cc3CC(CO)C2CO)ccc1O (stereo not drawn)
[1]
  Potency: inactive
[2]
  Potency: inactive
[3]
  Potency: 8.26 µM (active)
[5]
  Potency: inactive
[4]
  Potency: inactive

## CCC(=O)N[C@@H]1Cc2ccccc2[C@H](c2ccccc2)C1
[1]
  Potency: inactive
[2]
  Potency: inactive
[3]
  Potency: inactive
[4]
  Potency: inactive

## CC1=CCC2C(C)(CO)CCCC2(CO)C1CO (stereo not drawn)
[1]
  Potency: inactive
[2]
  Potency: inactive
[3]
  Potency: 13.4 µM (active)
[4]
  Potency: inactive

## C=C(C(=O)O)C1CCC(C)C2CCC(=O)OC2(C)C1 (stereo not drawn)
[1]
  Potency: inactive
[2]
  Potency: inactive
[3]
  Potency: 11.9 µM (active)
[4]
  Potency: inactive

## O=C(NCC(=O)N1CC[C@H](NC2CCC(O)(c3ccc(-c4ncccn4)cn3)CC2)C1)c1cccc(C(F)(F)F)c1 (stereo partly drawn)
[1]
  Potency: inactive
[2]
  Potency: inactive
[3]
  Potency: inactive
[4]
  Potency: inactive
